PubChem BioAssay AID1159580 (chemical genetic matrix, 2015)
Screen size: about 5,500 compounds; about 2,000 (36%) were called active. Inconclusive results (about 18%) are left out. Some of the results follow. Unmarked numbers belong to inactive results. Cut-off read from the data, not from the text of the source: active = normalized growth mostly below about 0.91 (no sharp cut-off); inconclusive = no clear call, values can overlap the other calls; inactive = mostly above about 0.92.

Experiment: chemical genetic growth profiling, strain panel (AID 1159580);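 note: tested at 20 µM; growth read once vehicle control cultures reached saturation at 30 °C; 1 = growth at the plate median or of vehicle wells; lower values mean less growth of the strain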
Conditions: growth OD
[1] = S. cerevisiae deletion strains, locus YAL013W, strain DEP1, hits give low values
[2] = S. cerevisiae deletion strains, locus YBR229C, strain ROT2, hits give low values
[3] = S. cerevisiae deletion strains, locus YDL101C, strain DUN1, hits give low values
[4] = S. cerevisiae deletion strains, locus YDR150W, strain NUM1, hits give low values
[5] = S. cerevisiae deletion strains, locus YEL061C, strain CIN8, hits give low values
[6] = S. cerevisiae deletion strains, locus YGR078C, strain PAC10, hits give low values
[7] = S. cerevisiae deletion strains, locus YHR030C, strain SLT2, hits give low values
[8] = S. cerevisiae deletion strains, locus YHR087W, strain rtc3, hits give low values
[9] = S. cerevisiae deletion strains, locus YJR043C, strain POL32, hits give low values
[10] = S. cerevisiae deletion strains, locus YJR075W, strain HOC1, hits give low values
[11] = S. cerevisiae deletion strains, locus YLR039C, strain RIC1, hits give low values
[12] = S. cerevisiae deletion strains, locus YLR058C, strain SHM2 (second series), hits give low values
[13] = S. cerevisiae deletion strains, locus YLR085C, strain ARP6, hits give low values
[14] = S. cerevisiae deletion strains, locus YLR262C, strain YPT6, hits give low values
[15] = S. cerevisiae deletion strains, locus YML094W, strain GIM5, hits give low values
[16] = S. cerevisiae deletion strains, locus YMR219W, strain ESC1, hits give low values
[17] = S. cerevisiae deletion strains, locus YMR263W, strain SAP30, hits give low values
[18] = S. cerevisiae deletion strains, locus YMR307W, strain GAS1, hits give low values
[19] = S. cerevisiae deletion strains, locus YNL153C, strain GIM3, hits give low values
[20] = S. cerevisiae deletion strains, locus YNL298W, strain CLA4 (second series), hits give low values
[21] = S. cerevisiae deletion strains, locus YNL322C, strain KRE1, hits give low values
[22] = S. cerevisiae deletion strains, locus YNR030W, strain Alg12, hits give low values
[23] = S. cerevisiae deletion strains, locus YPL055C, strain LGE1, hits give low values
[24] = S. cerevisiae deletion strains, locus YPL241C, strain CIN2, hits give low values
[25] = S. cerevisiae deletion strains, locus YPR135W, strain CTF4, hits give low values
[26] = S. cerevisiae deletion strains, locus YKL190W, strain CNB1, hits give low values
[27] = S. cerevisiae deletion strains, locus YNL128W, strain TEP1, hits give low values

Compound: O=C(NC(=S)Nc1ccccn1)c1ccccc1
- normalized growth [1]: 0.962
- normalized growth [2]: 0.948
- normalized growth [3]: 0.942
- normalized growth (S. cerevisiae deletion strains, locus YDL134C, strain PPH21, hits give low values): 0.977
- normalized growth [4]: 0.956
- normalized growth [5]: 0.783 (active)
- normalized growth [6]: 0.962
- normalized growth [7]: 0.401 (active)
- normalized growth [8]: 1
- normalized growth [9]: 0.955
- normalized growth [10]: 0.988
- normalized growth [11]: 0.573 (active)
- normalized growth [12]: 0.976
- normalized growth [13]: 0.428 (active)
- normalized growth [14]: 0.788 (active)
- normalized growth [15]: 0.777 (active)
- normalized growth [16]: 0.964
- normalized growth [17]: 0.993
- normalized growth [18]: 0.476 (active)
- normalized growth [19]: 0.933
- normalized growth [20]: 0.67 (active)
- normalized growth [21]: 1
- normalized growth [22]: 0.8 (active)
- normalized growth (S. cerevisiae deletion strains, locus YOL006C, strain TOP1, hits give low values): 0.213 (active)
- normalized growth [23]: 0.825 (active)
- normalized growth [24]: 0.807 (active)
- normalized growth [25]: 0.552 (active)

Compound: CC(C)c1ccc(NC(=S)NC(=O)c2ccccc2)cc1
- normalized growth (S. cerevisiae deletion strains, locus YAR019C, strain CDC15, hits give low values): 0.964
- normalized growth (S. cerevisiae deletion strains, locus YBL105C, strain PKC1, hits give low values): 0.952
- normalized growth (S. cerevisiae deletion strains, locus YBR135W, strain CKS1, hits give low values): 0.957
- normalized growth (S. cerevisiae deletion strains, locus YBR136W, strain MEC1, hits give low values): 0.963
- normalized growth (S. cerevisiae deletion strains, locus YBR160W, strain CDC28, hits give low values): 0.961
- normalized growth (S. cerevisiae deletion strains, locus YDL017W, strain CDC7, hits give low values): 0.96
- normalized growth (S. cerevisiae deletion strains, locus YDL028C, strain MPS1, hits give low values): 0.953
- normalized growth [3]: 0.96
- normalized growth (S. cerevisiae deletion strains, locus YDL108W, strain KIN28, hits give low values): 0.971
- normalized growth (S. cerevisiae deletion strains, locus YDL132W, strain cdc53, hits give low values): 0.953
- normalized growth (S. cerevisiae deletion strains, locus YDL214C, strain PRR2, hits give low values): 0.939
- normalized growth (S. cerevisiae deletion strains, locus YDR052C, strain DBF4, hits give low values): 0.962
- normalized growth (S. cerevisiae deletion strains, locus YDR054C, strain cdc34, hits give low values): 0.94
- normalized growth (S. cerevisiae deletion strains, locus YDR226W, strain ADK1, hits give low values): 0.955
- normalized growth (S. cerevisiae deletion strains, locus YDR477W, strain SNF1, hits give low values): 0.923
- normalized growth (S. cerevisiae deletion strains, locus YER123W, strain YCK3, hits give low values): 0.959
- normalized growth (S. cerevisiae deletion strains, locus YER133W, strain GLC7, hits give low values): 0.938
- normalized growth (S. cerevisiae deletion strains, locus YFL009W, strain cdc4, hits give low values): 0.952
- normalized growth (S. cerevisiae deletion strains, locus YFL029C, strain CAK1, hits give low values): 0.953
- normalized growth (S. cerevisiae deletion strains, locus YFR003C, strain YPI1, hits give low values): 0.961
- normalized growth (S. cerevisiae deletion strains, locus YFR019W, strain FAB1, hits give low values): 0.999
- normalized growth (S. cerevisiae deletion strains, locus YFR028C, strain CDC14, hits give low values): 0.958
- normalized growth (S. cerevisiae deletion strains, locus YGR040W, strain KSS1, hits give low values): 0.918
- normalized growth (S. cerevisiae deletion strains, locus YGR052W, strain FMP48, hits give low values): 1.03
- normalized growth (S. cerevisiae deletion strains, locus YGR092W, strain DBF2, hits give low values): 0.851
- normalized growth [7]: 0.797 (active)
- normalized growth (S. cerevisiae deletion strains, locus YHR079C, strain IRE1, hits give low values): 0.882
- normalized growth (S. cerevisiae deletion strains, locus YHR082C, strain KSP1, hits give low values): 0.974
- normalized growth (S. cerevisiae deletion strains, locus YHR205W, strain SCH9, hits give low values): 0.904
- normalized growth (S. cerevisiae deletion strains, locus YIL147C, strain SLN1, hits give low values): 0.963
- normalized growth (S. cerevisiae deletion strains, locus YJL095W, strain BCK1, hits give low values): 0.883
- normalized growth (S. cerevisiae deletion strains, locus YJL128C, strain PBS2, hits give low values): 0.94
- normalized growth (S. cerevisiae deletion strains, locus YJL157C, strain FAR1, hits give low values): 0.923
- normalized growth (S. cerevisiae deletion strains, locus YJR016C, strain ILV3, hits give low values): 0.958
- normalized growth (S. cerevisiae deletion strains, locus YJR066W, strain TOR1 (second series), hits give low values): 0.906
- normalized growth (S. cerevisiae deletion strains, locus YJR066W, strain TOR1, hits give low values): 0.891
- normalized growth (S. cerevisiae deletion strains, locus YKL048C, strain ELM1, hits give low values): 0.968
- normalized growth (S. cerevisiae deletion strains, locus YKL067W, strain YNK1, hits give low values): 0.953
- normalized growth (S. cerevisiae deletion strains, locus YKL101W, strain HSL1, hits give low values): 0.957
- normalized growth (S. cerevisiae deletion strains, locus YKL193C, strain SDS22, hits give low values): 0.954
- normalized growth (S. cerevisiae deletion strains, locus YKL203C, strain TOR2, hits give low values): 0.96
- normalized growth (S. cerevisiae deletion strains, locus YLR113W, strain HOG1, hits give low values): 0.919
- normalized growth (S. cerevisiae deletion strains, locus YLR133W, strain CKI1, hits give low values): 0.941
- normalized growth (S. cerevisiae deletion strains, locus YLR403W, strain SFP1, hits give low values): 0.879
- normalized growth (S. cerevisiae deletion strains, locus YML070W, strain DAK1, hits give low values): 0.97
- normalized growth (S. cerevisiae deletion strains, locus YMR001C, strain CDC5, hits give low values): 0.951
- normalized growth (S. cerevisiae deletion strains, locus YMR205C, strain PFK2 (second series), hits give low values): 0.956
- normalized growth (S. cerevisiae deletion strains, locus YMR277W, strain FCP1, hits give low values): 0.962
- normalized growth (S. cerevisiae deletion strains, locus YNL006W, strain LST8, hits give low values): 0.966
- normalized growth (S. cerevisiae deletion strains, locus YNL020C, strain ARK1, hits give low values): 0.926
- normalized growth (S. cerevisiae deletion strains, locus YNL161W, strain CBK1, hits give low values): 0.959
- normalized growth (S. cerevisiae deletion strains, locus YNL183C, strain NPR1, hits give low values): 0.957
- normalized growth (S. cerevisiae deletion strains, locus YNL207W, strain RIO2, hits give low values): 0.953
- normalized growth (S. cerevisiae deletion strains, locus YNL222W, strain SSU72, hits give low values): 0.959
- normalized growth (S. cerevisiae deletion strains, locus YNL307C, strain MCK1 (second series), hits give low values): 0.91
- normalized growth (S. cerevisiae deletion strains, locus YOL078W, strain AVO1, hits give low values): 0.956
- normalized growth (S. cerevisiae deletion strains, locus YOL136C, strain PFK27, hits give low values): 0.959
- normalized growth (S. cerevisiae deletion strains, locus YOR061W, strain CKA2, hits give low values): 0.904
- normalized growth (S. cerevisiae deletion strains, locus YOR119C, strain RIO1, hits give low values): 0.921
- normalized growth (S. cerevisiae deletion strains, locus YOR231W, strain MKK1, hits give low values): 0.911
- normalized growth (S. cerevisiae deletion strains, locus YOR329C, strain SCD5, hits give low values): 0.956
- normalized growth (S. cerevisiae deletion strains, locus YPL031C, strain PHO85, hits give low values): 0.898
- normalized growth (S. cerevisiae deletion strains, locus YPL153C, strain RAD53, hits give low values): 0.921
- normalized growth (S. cerevisiae deletion strains, locus YPL204W, strain HRR25, hits give low values): 0.933
- normalized growth (S. cerevisiae deletion strains, locus YPL209C, strain IPL1, hits give low values): 0.954
- normalized growth (S. cerevisiae deletion strains, locus YPL256C, strain CLN2, hits give low values): 0.92
- normalized growth (S. cerevisiae deletion strains, locus YPR025C, strain CCL1, hits give low values): 0.955
- normalized growth (S. cerevisiae deletion strains, locus YPR106W, strain ISR1, hits give low values): 0.958
- normalized growth (S. cerevisiae deletion strains, locus YPR111W, strain DBF20, hits give low values): 0.964
- normalized growth (S. cerevisiae deletion strains, strain NNK1, hits give low values): 0.967
- normalized growth (S. cerevisiae deletion strains, strain TSCII, hits give low values): 0.947

Compound: CC(C)c1ccc(NC(=S)NC(=O)c2ccc(C(F)(F)F)cc2)cc1
- normalized growth [1]: 1
- normalized growth [2]: 1.02
- normalized growth (S. cerevisiae deletion strains, locus YCL061C, strain MRC1, hits give low values): 1.01
- normalized growth [3]: 1.01
- normalized growth [4]: 1
- normalized growth [5]: 1.02
- normalized growth [6]: 1.02
- normalized growth (S. cerevisiae deletion strains, locus YGR229C, strain SMI1, hits give low values): 1.02
- normalized growth [7]: 1.1
- normalized growth [8]: 1.02
- normalized growth [9]: 1.01
- normalized growth [10]: 1
- normalized growth [26]: 1.02
- normalized growth [11]: 1.09
- normalized growth [12]: 1.02
- normalized growth [13]: 1.23 [resistant] (active)
- normalized growth [14]: 1.07
- normalized growth [15]: 1.02
- normalized growth [16]: 1.01
- normalized growth [17]: 1
- normalized growth [18]: 1.3
- normalized growth [27]: 1.02
- normalized growth [19]: 0.989
- normalized growth [20]: 1.06
- normalized growth [21]: 1.01
- normalized growth [22]: 1.01
- normalized growth [23]: 0.997
- normalized growth [24]: 1.13
- normalized growth [25]: 1.09

Compound: O=C(NC(=S)NCc1ccncc1)c1ccccc1
- normalized growth [1]: 1.02
- normalized growth [2]: 1.01
- normalized growth [3]: 1.01
- normalized growth [4]: 0.983
- normalized growth [5]: 1
- normalized growth [6]: 1.01
- normalized growth [7]: 1.05
- normalized growth [8]: 1
- normalized growth (S. cerevisiae deletion strains, locus YJL187C, strain SWE1, hits give low values): 0.973
- normalized growth [9]: 0.997
- normalized growth [10]: 1.03
- normalized growth [26]: 1.01
- normalized growth [11]: 0.928
- normalized growth [12]: 1
- normalized growth [13]: 0.969
- normalized growth [14]: 0.978
- normalized growth [15]: 1.01
- normalized growth [16]: 1
- normalized growth [17]: 1
- normalized growth [27]: 1.01
- normalized growth [19]: 1
- normalized growth [20]: 1.04
- normalized growth [21]: 1
- normalized growth [22]: 1.02
- normalized growth [23]: 1
- normalized growth [24]: 1.02
- normalized growth [25]: 0.929
- normalized growth (S. cerevisiae strains, strain wild type, hits give low values): 1.01
